# From PubChem BioAssay
# Active and inactive are the calls of the source. Unless noted, no rule for the calls is given here.
# What was measured:
# [1] = A549 cell viability effects, profiling panel, calcein-AM fluorescence, 48 h, basal (AID 1162); settings: higher = more signal; also: test concentration not given here
# [2] = adipocyte viability effects, profiling panel, cell-based, 3T3-L1 adipocytes, calcein-AM fluorescence, 48 h, basal (AID 1163); settings: 3T3-L1 adipocytes viability, higher = more signal; also: test concentration not given here
# [3] = HepG2 cell viability effects, profiling panel, calcein-AM fluorescence, 48 h, basal (AID 1164); settings: higher = more signal; also: test concentration not given here
# [4] = MM1S cell viability effects, profiling panel, calcein-AM fluorescence, 48 h, basal (AID 1165); settings: higher = more signal;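 also: viability of MM1S multiple myeloma cells under basal unstimulated conditions; test concentration not given here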
# [5] = basal RPMI8226 viability, no added stimulus, profiling panel, cell-based, calcein-AM fluorescence, 48 h, PK04 Diversity Set (AID 1166); settings: RPMI8226 myeloma viability, higher = more signal;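 also: cells grown under basal conditions without added stimulus; test concentration not given here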
# [6] = basal HepG2 mitochondrial membrane potential changes, profiling panel, cell-based, JC-1 fluorescence, 24 h, 100 nL compound (AID 1167); settings: higher = more signal; also: test concentration not given here
# [7] = basal 3T3-L1 adipocyte mitochondrial potential changes, profiling panel, cell-based, JC-1 fluorescence, 3T3-L1 adipocytes, 24 h, 100 nL compound (AID 1168); settings: JC-1 mitochondrial fluorescence, higher = more signal, called active from +8 up or from −8 down; also: test concentration not given here
# [8] = basal RPMI8226 mitochondrial membrane potential changes, profiling panel, cell-based, JC-1 fluorescence, 24 h, 100 nL compound (AID 1169); settings: RPMI8226 myeloma, JC-1 mitochondrial potential fluorescence, higher = more signal; also: test concentration not given here
# [9] = basal MM1S mitochondrial membrane potential changes, profiling panel, cell-based, JC-1 fluorescence, 24 h, 100 nL compound (AID 1170); settings: higher = more signal; also: test concentration not given here
# [10] = A549 lung cancer cell viability effects, profiling panel, resazurin fluorescence, 24 h, PK04 Diversity Set (AID 1171); settings: higher = more signal, called active from +8 up or from −8 down; also: test concentration not given here
# [11] = HepG2 liver cancer cell viability effects, profiling panel, resazurin fluorescence, 24 h, PK04 Diversity Set (AID 1172); settings: higher = more signal; also: test concentration not given here
# [12] = basal S. cerevisiae growth modulation, no modifier, primary screen, OD600, strain BY4716, 24 h, basal condition (AID 1173); settings: OD600, 24 h, higher = more signal, called active from +8 up or from −8 down
# [13] = MM1S myeloma cell viability, profiling panel, resazurin fluorescence, basal, 24 h, PK04 Diversity Set (AID 1174); settings: higher = more signal, called active from +8 up or from −8 down;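 also: MM1S multiple myeloma cell line; test concentration not given here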
# [14] = target: Dihydroorotate dehydrogenase (quinone), mitochondrial (Plasmodium falciparum (isolate 3D7)) (UniProt Q08210); test: PfDHODH enzyme inhibitors, primary screen, biochemical, C-terminal His tag, absorbance 600 nm (AID 1175); settings: DCIP absorbance 600 nm, higher = more signal, called active from +8 up or from −8 down;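 also: recombinant parasite enzyme with a five histidine tag at its C terminus; test concentration not given here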
# Chain of Dihydroorotate dehydrogenase (quinone), mitochondrial (Plasmodium falciparum (isolate 3D7)) (Q08210 whole entry, looked up): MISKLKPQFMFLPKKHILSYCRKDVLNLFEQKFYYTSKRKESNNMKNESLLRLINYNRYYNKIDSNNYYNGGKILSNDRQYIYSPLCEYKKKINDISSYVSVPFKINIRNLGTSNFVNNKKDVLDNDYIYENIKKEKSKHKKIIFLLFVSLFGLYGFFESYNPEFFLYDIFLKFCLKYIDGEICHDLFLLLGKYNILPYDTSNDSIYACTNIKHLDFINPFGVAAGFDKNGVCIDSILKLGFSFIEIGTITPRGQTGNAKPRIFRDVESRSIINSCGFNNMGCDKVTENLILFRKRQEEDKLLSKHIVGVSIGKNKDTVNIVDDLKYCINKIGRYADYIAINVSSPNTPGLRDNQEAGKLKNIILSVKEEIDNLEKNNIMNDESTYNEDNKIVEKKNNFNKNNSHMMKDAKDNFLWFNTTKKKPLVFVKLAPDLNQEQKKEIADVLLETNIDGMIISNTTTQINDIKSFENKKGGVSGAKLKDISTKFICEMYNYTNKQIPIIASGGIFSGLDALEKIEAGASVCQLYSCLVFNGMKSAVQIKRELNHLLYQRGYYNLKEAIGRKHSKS
# [15] = P. aeruginosa biofilm formation inhibitors, primary screen, strain PAO1, LB-PBS medium, absorbance 600 nm (AID 1176); also: test concentration not given here; settings: P. aeruginosa PAO1 growth/biofilm, A600, 12 h; higher = more signal
# [16] = S. cerevisiae RM11-1a growth modifiers, primary screen, strain RM11-1a, OD600, basal, 24 h (AID 1177); settings: OD600, 24 h, higher = more signal, called active from +8 up or from −8 down;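 also: cultures grown under basal conditions with no added stressor; test concentration not given here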
# [17] = E. coli acrAB mutant growth effects, primary screen, E. coli filamentation inducers, strain DRC39, OD650, 24 h (AID 1178); settings: higher = more signal, called active from +8 up or from −8 down;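 also: growth measured as culture turbidity by optical density at 650 nm; test concentration not given here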
# [18] = E. coli acrAB mutant growth effects, primary screen, E. coli filamentation inducers, strain DRC39, OD650, 48 h (AID 1179);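 also: screen aims at cell division blockers that make cells filament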; settings: E. coli DRC39 delta-acrAB growth, higher = more signal, called active from +8 up or from −8 down
# [19] = RPMI8226 myeloma cell viability, profiling panel, resazurin fluorescence, basal, 24 h, PK04 Diversity Set (AID 1180); settings: higher = more signal;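 also: RPMI8826 multiple myeloma cell line at 5000 cells per well; test concentration not given here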
# [20] = target: E3 ubiquitin-protein ligase XIAP (Homo sapiens) (UniProt P98170); test: XIAP binders, primary screen, biophysical, small-molecule microarray, fluorescence 635 nm (AID 1181); settings: small-molecule microarray binding, higher = more signal;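 also: score merges 667 nm emission and signal to noise over triplicate slides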
# Chain of E3 ubiquitin-protein ligase XIAP (Homo sapiens) (P98170 whole entry, looked up): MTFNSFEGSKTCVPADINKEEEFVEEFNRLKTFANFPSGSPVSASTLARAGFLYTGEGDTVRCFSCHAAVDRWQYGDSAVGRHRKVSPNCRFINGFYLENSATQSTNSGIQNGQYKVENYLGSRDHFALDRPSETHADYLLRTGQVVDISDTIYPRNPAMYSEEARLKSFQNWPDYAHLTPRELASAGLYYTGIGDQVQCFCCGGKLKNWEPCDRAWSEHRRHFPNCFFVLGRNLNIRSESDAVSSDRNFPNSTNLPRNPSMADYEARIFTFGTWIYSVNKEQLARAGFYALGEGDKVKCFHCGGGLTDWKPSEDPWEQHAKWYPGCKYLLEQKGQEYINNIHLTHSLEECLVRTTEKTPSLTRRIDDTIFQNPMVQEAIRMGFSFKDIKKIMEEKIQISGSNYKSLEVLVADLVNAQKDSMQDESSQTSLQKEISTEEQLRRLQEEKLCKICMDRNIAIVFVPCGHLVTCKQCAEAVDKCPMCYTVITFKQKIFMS
Compound,z-score [1],z-score [2],z-score [3],z-score [4],z-score [5],z-score [6],z-score [7],z-score [8],z-score [9],z-score [10],z-score [11],z-score [12],z-score [13],composite z-score [14],z-score [15],z-score [16],z-score [17],z-score [18],z-score [19],composite z-score [20]
O=C1C[C@@](C(=O)NCc2ccccc2)(c2ccc([N+](=O)[O-])cc2)[C@@H](c2ccc(CO)cc2I)N1CC12CC3CC(CC(C3)C1)C2,-1.84,0.684,-2.67,-2.99,-4.33,0.878,-0.473 (inactive),-1.03,-0.91,-1.63 (inactive),-1.28,-0.787 (inactive),-1.73 (inactive),-0.0036 (inactive),0.593 (inactive),-0.229 (inactive),0.0207 (inactive),0.348 (inactive),-2.62,-0.227
CC(C)C(=C=CC[C@@H](O)c1cccc(OCCO)c1)C[C@@H](O)COCc1ccccc1,1.05,1.32,0.512,0.0108,0.442,0.427,0.686 (inactive),0.46,-0.794,0.151 (inactive),0.564,-1.91 (inactive),0.301 (inactive),-3.34 (inactive),0.424 (inactive),-2.4 (inactive),0.789 (inactive),0.633 (inactive),0.47,-0.119
O=C1C2C=CC(C(O)c3ccc(I)cc3)N(Nc3ccccc3)C2C(=O)N1c1ccccc1 (stereo not given),0.0685,-0.748,0.1,0.196,-0.311,-2.3,-1.3 (inactive),-0.865,-0.603,-0.393 (inactive),-1.04,-2.16 (inactive),-1.38 (inactive),0.45 (inactive),1.58 (inactive),-0.208 (inactive),-1.07 (inactive),-0.28 (inactive),-0.312,0.162
O=C(O)[C@H]1C[C@H]2C(=O)N[C@@H](Cc3ccccc3)C(=O)N2[C@H]1c1cccc(OCCO)c1,1.11,-0.218,0.259,-3.41,-0.958,1.64,-0.169 (inactive),-0.299,-1.18,0.75 (inactive),1.02,-1.46 (inactive),0.912 (inactive),-1.98 (inactive),-0.295 (inactive),-0.655 (inactive),-0.688 (inactive),0.214 (inactive),0.889,-0.0323
CO[C@H]1O[C@H](CO)[C@@H](OC(=O)Nc2ccc(C#N)cc2)[C@@H]2OC(=O)[C@H](Cc3cccc(Br)c3)C/C=C/C[C@@H](Cc3cccc(Br)c3)C(=O)O[C@@H]12,1.31,0.685,1.29,-1.71,-0.487,1.73,1.74 (inactive),-0.579,-0.935,-2.28 (inactive),-1.39,-0.253 (inactive),-3.14 (inactive),-0.631 (inactive),1.23 (inactive),0.99 (inactive),0.295 (inactive),0.432 (inactive),-2.37,-0.355
CC(C)OC(=O)CC(=O)CC(O)c1ccc([N+](=O)[O-])cc1 (stereo not given),1.78,-0.228,0.714,0.772,0.159,0.775,0.377 (inactive),-0.121,-0.359,-0.741 (inactive),-0.55,-1.41 (inactive),-0.119 (inactive),-1.12 (inactive),-0.088 (inactive),0.0857 (inactive),-0.346 (inactive),0.0547 (inactive),-0.0948,-0.212
[N-]=[N+]=Nc1ccccc1[C@@H]1OC(c2ccc(OCCCO)cc2)=N[C@]1(Cc1ccccc1)C(=O)NCc1ccccc1,-1.17,-0.0535,-2.13,-3.35,-3.8,-2.02,0.976 (inactive),-1.14,-2.59,-1.48 (inactive),-0.421,0.152 (inactive),-3.62 (inactive),0.613 (inactive),0.563 (inactive),0.265 (inactive),-0.324 (inactive),-0.441 (inactive),-3.62,0.338
CN(C)C(=O)[C@]1(CCS(=O)(=O)c2ccccc2)N=C(c2ccc(OCCCO)cc2)O[C@@H]1c1ccccc1,-1.05,1.02,-0.416,-0.675,-0.76,1.34,-0.132 (inactive),-0.783,-1.24,-0.482 (inactive),1.4,-0.265 (inactive),-0.342 (inactive),0.524 (inactive),-0.484 (inactive),-0.315 (inactive),0.582 (inactive),-0.0986 (inactive),-0.155,0.0651
CC(C)(C)OC(=O)CC[C@]1(C(=O)N2CCCCC2)COC(c2ccc(OCCCO)cc2)=N1,-0.34,0.162,-0.614,-0.0601,-0.225,-0.696,-0.378 (inactive),-0.492,-0.978,2.58 (inactive),2.29,-1.31 (inactive),0.619 (inactive),-0.509 (inactive),-1.17 (inactive),-0.398 (inactive),0.134 (inactive),0.139 (inactive),1.41,0.162
